Molecules are shown by their SMILES.

Results on four molecules are retold here after ChEMBL document CHEMBL1961873, “Compounds: GSK PKIS; Assays: Nanosyn kinase panel” (2012).

In assay [1] the target is Tyrosine-protein kinase SYK (Homo sapiens) (UniProt P43405). The note with it: at 1 µM.
Assay [2] deals with T1, Tyrosine-protein kinase Tec (Homo sapiens) (UniProt P42680).
T1 sequence (whole entry): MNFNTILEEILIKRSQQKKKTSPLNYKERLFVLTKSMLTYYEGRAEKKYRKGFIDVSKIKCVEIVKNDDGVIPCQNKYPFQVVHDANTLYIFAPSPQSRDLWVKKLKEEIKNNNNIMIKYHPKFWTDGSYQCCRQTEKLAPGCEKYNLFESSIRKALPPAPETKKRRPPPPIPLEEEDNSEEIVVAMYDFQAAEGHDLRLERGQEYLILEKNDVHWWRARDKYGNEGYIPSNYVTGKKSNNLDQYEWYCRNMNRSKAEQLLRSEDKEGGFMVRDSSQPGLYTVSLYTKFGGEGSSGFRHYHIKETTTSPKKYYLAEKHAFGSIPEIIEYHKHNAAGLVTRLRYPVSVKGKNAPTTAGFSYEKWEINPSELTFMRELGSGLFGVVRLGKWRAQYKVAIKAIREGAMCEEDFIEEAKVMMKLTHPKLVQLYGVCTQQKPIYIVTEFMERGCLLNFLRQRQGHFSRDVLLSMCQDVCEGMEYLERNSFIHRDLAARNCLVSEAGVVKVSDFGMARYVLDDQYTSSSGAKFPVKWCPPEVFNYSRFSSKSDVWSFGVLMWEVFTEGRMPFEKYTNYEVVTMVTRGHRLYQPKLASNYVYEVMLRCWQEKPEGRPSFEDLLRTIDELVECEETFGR
The note with it: at 0.1 µM.

For assay [3], the target named is T1, Tyrosine-protein kinase Tec (Homo sapiens). The note with it: at 1 µM.
The target in assay [4] is Angiopoietin-1 receptor (Homo sapiens) (UniProt Q02763). The note with it: at 0.1 µM.
Angiopoietin-1 receptor (Homo sapiens), sequence (Q02763 whole entry): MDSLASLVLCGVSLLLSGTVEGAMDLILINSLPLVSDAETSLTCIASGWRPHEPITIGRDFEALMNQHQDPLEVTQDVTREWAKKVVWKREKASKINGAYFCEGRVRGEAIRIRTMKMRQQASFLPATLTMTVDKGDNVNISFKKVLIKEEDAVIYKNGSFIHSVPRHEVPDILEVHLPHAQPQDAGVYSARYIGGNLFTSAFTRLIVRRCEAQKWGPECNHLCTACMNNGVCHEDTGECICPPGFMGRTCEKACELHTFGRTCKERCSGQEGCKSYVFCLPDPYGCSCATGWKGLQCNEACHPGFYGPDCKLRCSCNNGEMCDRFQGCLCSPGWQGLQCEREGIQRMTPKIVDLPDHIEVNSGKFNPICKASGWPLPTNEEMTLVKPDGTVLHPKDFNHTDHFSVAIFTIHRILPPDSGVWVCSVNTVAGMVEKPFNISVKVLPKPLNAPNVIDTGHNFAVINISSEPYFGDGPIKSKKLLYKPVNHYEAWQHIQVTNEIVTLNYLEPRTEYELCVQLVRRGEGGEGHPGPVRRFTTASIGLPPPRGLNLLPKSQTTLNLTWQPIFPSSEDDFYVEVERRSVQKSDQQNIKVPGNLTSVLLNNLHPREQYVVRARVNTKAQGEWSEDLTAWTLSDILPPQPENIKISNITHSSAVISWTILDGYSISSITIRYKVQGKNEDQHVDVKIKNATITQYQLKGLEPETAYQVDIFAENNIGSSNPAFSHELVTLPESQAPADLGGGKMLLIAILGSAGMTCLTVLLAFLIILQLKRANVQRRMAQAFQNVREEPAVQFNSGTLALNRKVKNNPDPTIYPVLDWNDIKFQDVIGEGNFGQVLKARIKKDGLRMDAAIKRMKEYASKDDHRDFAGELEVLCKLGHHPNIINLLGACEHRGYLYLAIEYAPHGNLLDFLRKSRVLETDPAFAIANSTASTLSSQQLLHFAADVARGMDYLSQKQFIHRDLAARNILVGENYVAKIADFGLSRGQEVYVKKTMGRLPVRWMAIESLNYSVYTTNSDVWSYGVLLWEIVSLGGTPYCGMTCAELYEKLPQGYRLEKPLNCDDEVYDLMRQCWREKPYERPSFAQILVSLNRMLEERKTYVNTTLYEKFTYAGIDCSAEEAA
Assay [5] shares this target. The note with it: at 1 µM.
The target in assay [6] is T2, Non-receptor tyrosine-protein kinase TNK1 (Homo sapiens) (UniProt Q13470).
T2 sequence (whole entry): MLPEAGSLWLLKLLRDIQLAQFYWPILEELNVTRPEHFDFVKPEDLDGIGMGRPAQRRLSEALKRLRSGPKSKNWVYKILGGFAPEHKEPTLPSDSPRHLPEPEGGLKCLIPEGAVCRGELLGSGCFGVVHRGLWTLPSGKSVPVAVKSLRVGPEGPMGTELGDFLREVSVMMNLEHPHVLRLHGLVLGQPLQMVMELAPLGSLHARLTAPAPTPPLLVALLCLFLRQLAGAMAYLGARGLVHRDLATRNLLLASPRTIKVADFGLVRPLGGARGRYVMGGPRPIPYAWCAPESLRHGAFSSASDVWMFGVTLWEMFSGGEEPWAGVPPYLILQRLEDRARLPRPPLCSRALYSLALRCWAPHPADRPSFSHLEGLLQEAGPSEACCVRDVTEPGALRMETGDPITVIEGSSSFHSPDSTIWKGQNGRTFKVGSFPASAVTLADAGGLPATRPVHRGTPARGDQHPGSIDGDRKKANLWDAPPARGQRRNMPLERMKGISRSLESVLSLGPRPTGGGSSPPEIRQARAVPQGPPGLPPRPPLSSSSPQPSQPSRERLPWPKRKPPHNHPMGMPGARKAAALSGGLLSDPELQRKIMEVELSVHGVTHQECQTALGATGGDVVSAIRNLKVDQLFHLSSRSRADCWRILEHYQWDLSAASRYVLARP
The note with it: at 0.1 µM.

Assay [7] concerns the target T2, Non-receptor tyrosine-protein kinase TNK1 (Homo sapiens). Particulars: at 1 µM.
Assay [8] deals with Activated CDC42 kinase 1 (Homo sapiens) (UniProt Q07912). The note with it: at 0.1 µM.
Activated CDC42 kinase 1 (Homo sapiens), sequence (Q07912 whole entry, looked up): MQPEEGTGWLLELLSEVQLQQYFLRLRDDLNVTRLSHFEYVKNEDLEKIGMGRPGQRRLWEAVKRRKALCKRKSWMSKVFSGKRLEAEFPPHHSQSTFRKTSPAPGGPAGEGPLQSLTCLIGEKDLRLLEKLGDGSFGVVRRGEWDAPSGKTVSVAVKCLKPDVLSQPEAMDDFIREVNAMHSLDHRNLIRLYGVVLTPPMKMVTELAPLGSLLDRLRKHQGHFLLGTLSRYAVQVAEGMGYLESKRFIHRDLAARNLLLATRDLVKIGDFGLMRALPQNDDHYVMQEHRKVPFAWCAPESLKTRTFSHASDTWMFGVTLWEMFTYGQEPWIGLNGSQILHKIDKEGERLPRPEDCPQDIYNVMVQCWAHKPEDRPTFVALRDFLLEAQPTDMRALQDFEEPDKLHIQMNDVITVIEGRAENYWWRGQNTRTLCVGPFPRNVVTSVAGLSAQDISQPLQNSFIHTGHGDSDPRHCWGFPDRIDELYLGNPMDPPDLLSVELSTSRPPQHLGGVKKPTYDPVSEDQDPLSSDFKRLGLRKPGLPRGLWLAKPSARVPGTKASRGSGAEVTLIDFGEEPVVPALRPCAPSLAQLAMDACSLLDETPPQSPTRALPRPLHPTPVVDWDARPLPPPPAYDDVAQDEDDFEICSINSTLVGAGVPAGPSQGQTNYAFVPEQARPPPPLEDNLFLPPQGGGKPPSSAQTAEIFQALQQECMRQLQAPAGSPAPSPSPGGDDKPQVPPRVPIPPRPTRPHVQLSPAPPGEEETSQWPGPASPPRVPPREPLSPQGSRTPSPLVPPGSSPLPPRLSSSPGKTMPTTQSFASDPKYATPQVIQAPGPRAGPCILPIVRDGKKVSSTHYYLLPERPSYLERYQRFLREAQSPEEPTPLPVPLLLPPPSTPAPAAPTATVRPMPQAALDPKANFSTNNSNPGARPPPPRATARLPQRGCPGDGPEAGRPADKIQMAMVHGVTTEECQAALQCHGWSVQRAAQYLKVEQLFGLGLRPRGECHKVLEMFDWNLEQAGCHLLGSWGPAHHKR
For assay [9] the target is unchanged. The note with it: at 1 µM.
Assay [10] concerns the target High affinity nerve growth factor receptor (Homo sapiens) (UniProt P04629). Particulars: at 0.1 µM.
For assay [11] the target is unchanged. The note with it: at 1 µM.
Assay [12] concerns the target BDNF/NT-3 growth factors receptor (Homo sapiens) (UniProt Q16620). Particulars: at 0.1 µM.
For assay [13] the target is unchanged. The note with it: at 1 µM.
Assay [14] concerns the target NT-3 growth factor receptor (Homo sapiens) (UniProt Q16288). Particulars: at 0.1 µM.
Assay [15] shares this target. The note with it: at 1 µM.
Assay [16] concerns the target T3, Tyrosine-protein kinase TXK (Homo sapiens) (UniProt P42681).
T3 sequence (whole entry): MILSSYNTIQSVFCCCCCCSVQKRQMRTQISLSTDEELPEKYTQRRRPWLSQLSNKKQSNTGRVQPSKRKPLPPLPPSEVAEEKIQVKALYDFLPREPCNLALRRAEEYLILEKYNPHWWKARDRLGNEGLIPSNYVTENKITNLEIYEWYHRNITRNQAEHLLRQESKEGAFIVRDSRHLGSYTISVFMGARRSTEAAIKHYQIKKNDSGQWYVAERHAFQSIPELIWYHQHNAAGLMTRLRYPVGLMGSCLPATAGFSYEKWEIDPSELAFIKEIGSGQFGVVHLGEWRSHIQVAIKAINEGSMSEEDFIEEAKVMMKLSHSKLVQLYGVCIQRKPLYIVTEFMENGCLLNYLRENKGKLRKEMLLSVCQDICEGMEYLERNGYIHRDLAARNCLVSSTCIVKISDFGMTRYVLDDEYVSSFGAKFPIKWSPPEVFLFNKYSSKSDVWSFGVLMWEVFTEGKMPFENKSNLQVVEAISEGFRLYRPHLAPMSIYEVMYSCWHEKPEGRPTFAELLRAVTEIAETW
The note with it: at 0.1 µM.

The target of assay [17] is T3, Tyrosine-protein kinase TXK (Homo sapiens). Particulars: at 1 µM.
Assay [18] concerns the target Non-receptor tyrosine-protein kinase TYK2 (Homo sapiens) (UniProt P29597). The note with it: at 0.1 µM.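 Note: each value is a mean of the inhibition readings.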
In assay [19] the target is T4, Dual specificity protein kinase TTK (Homo sapiens) (UniProt P33981).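 Note: reported figures are mean TTK inhibition at 1 µM.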
T4 sequence (whole entry): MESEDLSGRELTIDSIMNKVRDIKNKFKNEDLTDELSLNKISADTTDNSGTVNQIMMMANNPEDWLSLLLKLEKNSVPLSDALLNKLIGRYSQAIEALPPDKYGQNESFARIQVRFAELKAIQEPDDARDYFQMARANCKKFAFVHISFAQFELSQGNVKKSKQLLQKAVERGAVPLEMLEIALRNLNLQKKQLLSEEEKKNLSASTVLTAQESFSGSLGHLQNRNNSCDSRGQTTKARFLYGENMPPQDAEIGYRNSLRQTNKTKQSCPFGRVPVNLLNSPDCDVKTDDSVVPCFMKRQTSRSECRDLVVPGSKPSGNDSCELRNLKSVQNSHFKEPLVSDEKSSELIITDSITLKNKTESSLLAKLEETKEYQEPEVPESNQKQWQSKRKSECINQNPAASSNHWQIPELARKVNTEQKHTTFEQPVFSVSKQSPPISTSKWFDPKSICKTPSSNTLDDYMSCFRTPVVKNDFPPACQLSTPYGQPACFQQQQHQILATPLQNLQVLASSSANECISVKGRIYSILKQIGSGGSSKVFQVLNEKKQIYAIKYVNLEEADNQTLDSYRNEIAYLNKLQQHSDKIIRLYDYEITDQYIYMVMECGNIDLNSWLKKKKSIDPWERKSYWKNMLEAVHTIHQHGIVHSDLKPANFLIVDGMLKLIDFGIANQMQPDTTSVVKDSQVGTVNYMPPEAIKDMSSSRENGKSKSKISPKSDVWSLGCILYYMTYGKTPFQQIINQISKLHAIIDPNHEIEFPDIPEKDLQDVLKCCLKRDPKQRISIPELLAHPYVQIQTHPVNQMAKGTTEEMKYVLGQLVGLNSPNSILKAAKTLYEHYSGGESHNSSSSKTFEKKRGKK
The note with it: at 1 µM.

Assay [20] deals with T5, Aurora kinase A (Homo sapiens) (UniProt O14965).
T5 sequence (whole entry): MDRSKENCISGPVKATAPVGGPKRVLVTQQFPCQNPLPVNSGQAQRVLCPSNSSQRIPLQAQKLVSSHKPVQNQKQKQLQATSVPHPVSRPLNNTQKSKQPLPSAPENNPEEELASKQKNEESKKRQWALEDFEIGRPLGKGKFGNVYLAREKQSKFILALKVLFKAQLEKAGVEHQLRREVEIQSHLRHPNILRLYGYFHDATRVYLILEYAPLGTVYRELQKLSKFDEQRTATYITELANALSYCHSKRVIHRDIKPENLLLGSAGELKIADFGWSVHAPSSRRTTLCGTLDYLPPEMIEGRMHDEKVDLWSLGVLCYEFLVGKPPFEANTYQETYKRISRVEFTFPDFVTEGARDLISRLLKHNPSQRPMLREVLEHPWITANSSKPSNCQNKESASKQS
The note with it: at 0.1 µM.

Non-receptor tyrosine-protein kinase TYK2 (Homo sapiens), sequence (P29597 whole entry): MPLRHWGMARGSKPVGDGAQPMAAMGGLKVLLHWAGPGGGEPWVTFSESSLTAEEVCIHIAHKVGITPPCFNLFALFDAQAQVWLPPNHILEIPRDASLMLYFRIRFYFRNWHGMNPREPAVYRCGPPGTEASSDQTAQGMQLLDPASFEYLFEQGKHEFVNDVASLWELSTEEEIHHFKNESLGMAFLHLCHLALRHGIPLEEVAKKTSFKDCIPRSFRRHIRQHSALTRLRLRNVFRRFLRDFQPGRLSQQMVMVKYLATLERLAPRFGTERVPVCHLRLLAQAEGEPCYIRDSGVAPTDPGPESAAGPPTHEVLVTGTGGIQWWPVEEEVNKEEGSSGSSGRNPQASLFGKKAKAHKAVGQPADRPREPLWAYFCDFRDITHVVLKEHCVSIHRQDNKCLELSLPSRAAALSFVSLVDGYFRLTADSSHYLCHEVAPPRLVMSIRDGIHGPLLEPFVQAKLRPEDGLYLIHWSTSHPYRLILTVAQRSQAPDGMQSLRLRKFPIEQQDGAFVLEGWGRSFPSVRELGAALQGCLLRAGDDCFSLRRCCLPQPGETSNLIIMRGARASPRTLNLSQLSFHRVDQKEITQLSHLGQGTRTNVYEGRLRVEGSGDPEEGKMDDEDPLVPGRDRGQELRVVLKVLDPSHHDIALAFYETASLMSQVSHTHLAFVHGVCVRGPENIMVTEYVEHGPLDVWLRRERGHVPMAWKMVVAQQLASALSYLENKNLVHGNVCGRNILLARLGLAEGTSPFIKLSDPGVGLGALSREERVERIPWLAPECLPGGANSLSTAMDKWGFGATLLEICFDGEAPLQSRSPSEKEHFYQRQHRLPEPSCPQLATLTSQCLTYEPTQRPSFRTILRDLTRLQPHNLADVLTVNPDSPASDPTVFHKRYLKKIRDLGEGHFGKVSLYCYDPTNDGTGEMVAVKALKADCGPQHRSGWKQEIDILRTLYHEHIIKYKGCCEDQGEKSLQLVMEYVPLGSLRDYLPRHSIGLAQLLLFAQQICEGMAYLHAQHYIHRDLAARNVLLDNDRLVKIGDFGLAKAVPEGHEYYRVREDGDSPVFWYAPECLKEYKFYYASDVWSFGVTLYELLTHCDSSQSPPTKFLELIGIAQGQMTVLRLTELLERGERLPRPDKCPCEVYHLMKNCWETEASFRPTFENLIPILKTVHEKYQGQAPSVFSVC
BDNF/NT-3 growth factors receptor (Homo sapiens), sequence (Q16620 32-822 limits assumed): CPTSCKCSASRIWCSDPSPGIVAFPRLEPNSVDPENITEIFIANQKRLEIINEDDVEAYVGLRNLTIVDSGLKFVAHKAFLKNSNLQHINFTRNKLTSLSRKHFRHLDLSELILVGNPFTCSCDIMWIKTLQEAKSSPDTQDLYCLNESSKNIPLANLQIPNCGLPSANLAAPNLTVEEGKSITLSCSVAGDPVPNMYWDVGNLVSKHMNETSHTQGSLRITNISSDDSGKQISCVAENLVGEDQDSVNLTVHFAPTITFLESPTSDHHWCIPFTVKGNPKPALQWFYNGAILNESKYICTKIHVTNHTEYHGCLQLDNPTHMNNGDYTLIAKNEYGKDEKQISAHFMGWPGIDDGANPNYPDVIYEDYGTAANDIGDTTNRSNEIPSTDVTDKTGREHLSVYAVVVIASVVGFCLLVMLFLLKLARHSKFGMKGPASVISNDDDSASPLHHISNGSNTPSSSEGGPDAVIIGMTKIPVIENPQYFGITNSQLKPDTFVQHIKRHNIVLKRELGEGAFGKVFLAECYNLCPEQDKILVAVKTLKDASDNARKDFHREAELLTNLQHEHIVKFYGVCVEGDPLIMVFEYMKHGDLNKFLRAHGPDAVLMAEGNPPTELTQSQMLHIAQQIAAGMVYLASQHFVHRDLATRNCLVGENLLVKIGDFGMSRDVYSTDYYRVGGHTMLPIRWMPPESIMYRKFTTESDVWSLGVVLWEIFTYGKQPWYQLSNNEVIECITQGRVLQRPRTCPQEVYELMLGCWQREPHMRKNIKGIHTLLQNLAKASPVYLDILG
High affinity nerve growth factor receptor (Homo sapiens), sequence (P04629 33-796 limits assumed): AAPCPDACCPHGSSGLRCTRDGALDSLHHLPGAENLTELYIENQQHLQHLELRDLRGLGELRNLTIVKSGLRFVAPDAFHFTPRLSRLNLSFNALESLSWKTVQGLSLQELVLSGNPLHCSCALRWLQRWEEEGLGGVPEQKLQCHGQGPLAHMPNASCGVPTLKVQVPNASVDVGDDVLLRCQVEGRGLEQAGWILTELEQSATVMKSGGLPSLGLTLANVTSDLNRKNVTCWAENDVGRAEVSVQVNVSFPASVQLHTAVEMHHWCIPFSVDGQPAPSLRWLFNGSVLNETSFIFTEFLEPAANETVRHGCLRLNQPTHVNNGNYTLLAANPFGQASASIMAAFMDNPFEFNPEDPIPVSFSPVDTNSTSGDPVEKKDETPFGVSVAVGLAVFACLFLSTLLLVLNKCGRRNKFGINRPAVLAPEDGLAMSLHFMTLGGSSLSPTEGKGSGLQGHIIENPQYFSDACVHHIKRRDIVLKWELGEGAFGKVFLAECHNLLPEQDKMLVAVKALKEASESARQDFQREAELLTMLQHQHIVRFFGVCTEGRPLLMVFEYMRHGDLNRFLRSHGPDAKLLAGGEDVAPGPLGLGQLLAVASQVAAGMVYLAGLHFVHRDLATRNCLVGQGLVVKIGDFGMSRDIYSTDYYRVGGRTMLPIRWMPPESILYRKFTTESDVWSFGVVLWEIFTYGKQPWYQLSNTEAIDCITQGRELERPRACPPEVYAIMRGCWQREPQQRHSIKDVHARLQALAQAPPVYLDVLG

With `CCS(=O)(=O)c1ccc(OC)c(Nc2ncc(-c3ccccc3Cl)o2)c1`, the inhibition in assay [1] was 4.5%; in [2] it was 3.48%; in assay [3], 5.03%; in assay [4], 0.48%; in assay [5] it was 7.52%; in [6], 16.9%. The inhibition in [7] came out at 67.2%; in assay [8] it was 1.07%; in assay [9] it was 3.27%; in [10] it was 2.9%; in assay [11], 5.58%; in assay [12], 1.97%. Besides, the inhibition in assay [13] was 8.35%; in assay [14], 3.33%; in assay [15] it was 12.5%; in assay [16] it was 1.52%; in assay [17], 10.3%; in assay [18], -3.24%. For the same molecule, the results for the inhibition in [19] and in assay [20] were 9.34% and 1.49%, respectively.

With `C#Cc1cccc(Nc2ncnc3ccc(OCCCCNCCS(C)(=O)=O)cc23)c1`, the inhibition is 0.39% in [1]; 5.96% in assay [2]; 9.84% in assay [3]; 5.13% in [4]; 12.5% in [5]; 2.31% in assay [6]. In addition, the inhibition in assay [7] worked out at 20.9%; in [8], 2.03%; in [9], 7.01%; in [10] it was 2.95%; in assay [11], 1.9%; in assay [12], 3.91%. The inhibition in assay [13] was 2.28%; in [14], 3.6%; in [15], 4.94%; in [16], 5.2%; in assay [17], 7.94%; in assay [18], -6.6%. For the same molecule, the inhibition in assay [19] is 9.83%; in assay [20], -1.65%.

Turning to `CN(C)c1ccc2c(c1)/C(=C/Nc1ccc(S(N)(=O)=O)cc1)C(=O)N2`, the inhibition amounted to 0.31% in assay [1]; 1.4% in [2]; 2.35% in assay [3]; 1.03% in assay [4]; 5.59% in assay [5]; 0.71% in assay [6]. The inhibition in [7] came to 5.7%; in [8], 0.14%; in assay [9], 1.79%; in assay [10] it was 6.93%; in [11], 46.2%; in assay [12], 15.4%. Also, the inhibition stood at 65.2% in assay [13]; 21% in assay [14]; 73.1% in assay [15]; 3.16% in assay [16]; 4.14% in assay [17]; 1.02% in assay [18]. Also, the inhibition in assay [19] was 12.5%; in assay [20], 6.26%.

For `COc1cccc(-n2cnc3c(N/N=C/c4ccncc4)ncnc32)c1`, the inhibition in assay [1] is -1.09%; in assay [2] it was -2.49%; in assay [3] it was 5.03%; in assay [4], -0.9%; in assay [5] it was 9.67%; in [6], 1.98%. In addition, the inhibition is 19.3% in assay [7]; 0.06% in [8]; 3.07% in assay [9]; -1.67% in [10]; 7.04% in assay [11]; 0.22% in assay [12]. In addition, the inhibition in assay [13] was 6.69%; in assay [14], 0.58%; in assay [15] it was 9.77%; in [16] it was -1.8%; in assay [17], 4.69%; in [18] it was 3.07%. The inhibition in [19] was 5.77%; in assay [20], -0.8%.

As usually defined, the inhibition is the relative decrease from the control value, in per cent.
